# DAX1 inh-1: inhibitors of human orphan nuclear receptor DAX1 (NR0B1) | P51843 | HEK293 Gal4-DAX1 luciferase reporter, luminescence | inhibition, % at 6.75 µM | 340,000 tested, 0.99% active | AID 504766;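 active = inhibition above the mean over all tested compounds plus 3 SD, cut at about 4.2% in these data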;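 also: 0% = DAX1-transfected cells with DMSO and 100% = empty-vector control cells with DMSO; inhibition shows as a rise in luminescence from relieved DAX1 repression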
# Target sequence (P51843 207-470 limits assumed): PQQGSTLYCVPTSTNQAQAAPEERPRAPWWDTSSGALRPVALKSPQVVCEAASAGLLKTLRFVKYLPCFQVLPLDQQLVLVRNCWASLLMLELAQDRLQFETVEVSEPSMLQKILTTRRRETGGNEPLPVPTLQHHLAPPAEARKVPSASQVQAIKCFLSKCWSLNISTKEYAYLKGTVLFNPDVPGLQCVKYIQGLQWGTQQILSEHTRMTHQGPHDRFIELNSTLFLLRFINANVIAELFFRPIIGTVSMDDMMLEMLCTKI
# ssDAF-12 act: S. stercoralis DAF-12 activation, primary screen; HEK293 ssDAF-12/GRIP1 lit1-tk-luc reporter, luminescence; % of 3 µM dafachronic acid response; activation, % at 6.8 µM; 370,000 tested, 1% active;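 active = activation above the mean over all tested compounds plus 3 SD, cut at about 0.9% in these data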;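 also: 0% = DMSO-only wells and 100% = 3 µM delta7-dafachronic acid wells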
# DAX1 inh-2: inhibitors of DAX1 repression of SF-1 activated StAR promoter; HEK293T StAR-luciferase reporter, SF-1/DAX-1 repression relief; inhibition, % at 6.8 µM; 370,000 tested, 1.1% active;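 active = inhibition above the mean over all tested compounds plus 3 SD, cut at about 3.6% in these data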;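 also: 0% = DAX-1 cells with DMSO and 100% = cells lacking DAX-1 with DMSO; higher inhibition means more luminescence from relief of DAX-1 repression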
# PolyA inh: inhibitors of polyadenylation in S. cerevisiae; S. cerevisiae SKY197-pL101 polyadenylation reporter, beta-gal luminescence; efflux-impaired pdr1/pdr3 knockout yeast; score 100 = 6 SD above DMSO; activity score, % at 12 µM; 300,000 tested, 0.02% active; AID 1875;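 active = lowest replicate activity score at least 50, where 100 means six control SD above control mean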;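 also: yeast exposed to compound for 9 h at 30 °C; higher score means more reporter readthrough which indicates perturbed polyadenylation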
# hgDAF12 agonist: activates the H. glycines DAF-12 receptor ligand-binding domain. HEK293 GAL4-hgDAF12 UAS-luciferase reporter, agonist luminescence; normalized to butyrate control. activation, % at 6.8 µM. 370,000 tested, 1.8% active;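 active = activation above a cutoff set at the mean of all screened compounds plus 3 SD, cut at about 10% in these data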;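 also: 0% = DMSO wells and 100% = sodium butyrate wells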
# hcDAF12 agonist: activators of H. contortus DAF-12 nuclear receptor; HEK293 hcDAF-12 lit1-tk-luc reporter, luminescence; 0% DMSO, 100% Δ7-dafachronic acid; activation, % at 6.8 µM; 370,000 tested, 1.4% active;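 active = activation above the mean of all tested compounds plus 3 SD, cut at about 5.5% in these data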;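 also: 100% = response to 3 µM Δ7-dafachronic acid high control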
# Active calls of the source: *; nt = no result given. Only some compounds are listed: those with a hit (about 4.1% of all), similar ones and a draw of the others.
SMILES,DAX1 inh-1,ssDAF-12 act,DAX1 inh-2,PolyA inh,hgDAF12 agonist,hcDAF12 agonist
CC1CCN(c2c3c(nc4ncnn24)CCCC3)CC1,nt,-1.2,-1.6,nt,4.3,-2.9
CSc1nnc(-c2ccccc2SC)o1,-0.1,-1.5,0.5,6.6,-0.9,-1.6
CC(C)(C)c1ccc(NC(=O)C2=CC=CN3CCS(=O)(=O)N=C23)cc1,-0.1,-0.3,3.9*,nt,8.6,1.4
COC(=O)[C@]12C[C@H](CC(=O)NCc3ccc(C)o3)C(=O)N(Cc3ccco3)C1=C[C@H](C(C)(C)C)O[C@@H]2C,nt,-0.6,-0.8,nt,1.9,-2.6
O=C(Nc1nccs1)c1ccc2nccnc2c1,4.6*,-1.4,0.5,-0.7,9.5,0.8
O=C(NCC1COCCO1)C1CCN(S(=O)(=O)c2ccc(Br)s2)CC1 (stereo not drawn),nt,-1.3,-0.9,nt,-1.2,-2.4
Cc1ccn2c(NCc3ccccc3)c(-c3cccs3)nc2c1,0.5,-1.0,0.4,0.1,10.8*,3.4
CCSc1nnc(NC(=O)c2ccccc2C)s1,3.5,-1.3,4.4*,-23.1,12.9*,1.9
CCOc1ccc(CCNC(=O)c2cc3sccc3n2Cc2ccccc2)cc1OCC,nt,-1.3,nt,nt,-4.8,-4.4
CC(=O)Nc1cc2c(cc1Cl)-c1ccc(F)cc1C2O (stereo not drawn),0.7,1.5*,1.9,nt,4.3,4.1
O=[N+]([O-])c1cc2c(ccc3occc32)o1,nt,-1.1,-4.1,nt,-7.0,-0.8
Cc1cc(NC(=O)CSCC(=O)Nc2nc3ccc(F)cc3s2)no1,0.4,0.2,1.2,nt,2.0,5.7*
FC(F)(F)c1ccccc1Cc1c(C2CCCCC2)nc2c3ccccc3ccn12,nt,1.7*,1.6,nt,3.4,2.3
O=C(NC1CCCC1)C1(C(=O)C2CC2)CC(c2ccccc2C(F)(F)F)=NO1 (stereo not drawn),nt,-0.9,-0.2,nt,-1.2,1.2
COC(=O)[C@]12C[C@H](CC(=O)N3CCN(C(=O)C4CC4)CC3)C(=O)N(Cc3ccccc3)C1=C[C@H](COCc1ccccc1)O[C@@H]2C,nt,-1.3,0.4,nt,-0.1,-0.9
CCOC(=O)c1cc2c(c(-c3ccccc3)n1)[C@@H](CCO)N(S(=O)(=O)C(C)(C)C)C2,-1.4,-0.3,0.1,nt,-1.2,-0.2
Cc1ccc(N/C=C/C(=O)c2ccc(C)cc2)cc1,3.0,-0.2,2.9,19.5,12.7*,1.9
Cc1cccc(CN2C(=O)c3ccccc3S(=O)(=O)c3ccc(C(=O)NCCCN4CCCC4)cc32)c1,0.1,-0.5,1.4,18.9,2.8,2.2
CC(=O)Nc1ccc(NC(=O)c2cc(-c3ccc(F)cc3C)n[nH]2)cc1,nt,-0.8,4.1*,nt,12.9*,1.6
Cc1cccc(C2=NN(c3ccccc3)[C@@H](C(=O)N3CCOC3=O)[C@@H]2c2ccccc2)c1,0.4,-0.1,3.7*,nt,0.9,0.8
O=C(C1CC(Cl)CN1S(=O)(=O)c1ccc(Cl)cc1)N1CCOCC1 (stereo not drawn),-0.1,0.1,0.2,25.4,3.2,2.9
CC(c1nccs1)N(C)C(=O)CCc1nnc(Cc2c[nH]c3ccccc23)o1 (stereo not drawn),-0.1,3.5*,-0.8,-16.7,-4.4,1.8
CC1CCCN(c2cccc3c2S(=O)(=O)N([C@H](C)c2ccccc2)C[C@@H](COCc2ccccc2)O3)C1 (stereo partly drawn),nt,-0.6,-0.4,nt,0.3,0.3
O=C(Cn1cnc2ccccc2c1=O)c1ccc(Cl)cc1,-0.7,-0.7,1.4,3.9,11.1*,3.2
COc1ccc(Cc2c(C(C)(C)C)nc3cc(C)c(Br)c(C)n23)c(C)c1,nt,1.8*,0.0,nt,3.8,0.5
SMILES,DAX1 inh-1,ssDAF-12 act,DAX1 inh-2,PolyA inh,hgDAF12 agonist,hcDAF12 agonist
Brc1cccc(-c2nc3c4ccccc4ccn3c2Cc2ccsc2)c1,nt,1.8*,2.2,nt,5.1,3.6
Cc1ccc(C)c(NCc2n[nH]c(=S)n2-c2ccccc2)c1,0.0,-1.0,0.2,-7.6,-1.6,0.4
CC(=O)Nc1ncc(N=Nc2cccc(C(F)(F)F)c2)s1,-1.2,-0.2,-0.3,-16.8,1.1,-1.5
O=S1(=O)CCC(NC(=S)Nc2ccc3ccccc3c2)C1 (stereo not drawn),2.2,-0.2,0.4,23.0,1.2,3.7
COc1ccc(/C=C/c2ccc3ccccc3[n+]2C)cc1OC,2.6,nt,nt,-21.3,nt,nt
Cc1ccc(C)c(N(C(=O)c2csnn2)C(C(=O)NC2CCCCC2)c2cccnc2)c1 (stereo not drawn),4.4*,-1.1,0.1,-1.3,-1.6,1.8
COc1cccc2sc3cc(C#CC4(O)CCCCC4)ccc3c(=O)c12,0.9,0.7,2.5,nt,10.5*,1.8
COc1ccccc1Nc1nc(-c2c(C)[nH]c3ccccc23)cs1,0.4,1.3*,-0.6,nt,1.1,5.3
CCOC(=O)c1ccc2nc(NC(=O)c3cccs3)sc2c1,4.8*,-0.2,2.7,-7.6,12.4*,4.6
Cn1ccnc1SCC(=O)Nc1ccccc1,0.1,-1.1,0.3,7.9,-0.2,-0.6
O=C(OCCc1ccccc1)c1cc(O)c(O)c(O)c1,0.6,0.0,2.1,18.3,-1.7,6.2*
Cc1cc(NC(=O)CSc2ccc(-c3ccccc3)nn2)no1,-0.2,-1.2,0.3,-3.2,0.2,-1.8
CN(C)c1cccc(-c2nnc(SCCCC#N)o2)c1,1.1,0.4,2.3,8.8,10.9*,4.7
Cc1ccc(-c2nc3c(C)cc(Br)cn3c2Cc2ccsc2)cc1,nt,-0.1,-0.7,nt,10.6*,3.1
CC1=C(C(=O)N(C)C)CC(CC(=O)NC(c2ccccc2)c2ccccc2)C(=O)N1CCC1=CCCCC1 (stereo not drawn),-0.1,-0.8,-2.1,nt,-2.9,-1.3
CN1C(=O)/C(=C\C=C2/CCCN2C)N(C)C1=S,0.0,-0.8,-0.4,-0.9,1.1,0.9
CSc1ccc(/C=C/C(=O)c2c(O)cc(C)oc2=O)cc1,6.6*,-0.2,1.2,-26.0,7.4,4.1
CCCCn1c(N)c(N(CC(C)C)C(=O)CSc2ccccc2C)c(=O)[nH]c1=O,-1.0,-1.0,0.7,-10.7,1.1,-1.9
CCC(C(=O)NCc1ccccn1)n1c2ccccc2c2nc(=O)cc(C)n21 (stereo not drawn),0.0,-0.9,0.1,2.7,0.2,2.0
CC(C)c1ccc(NC(=S)NNC(=O)c2cccs2)cc1,3.5,-0.5,1.7,2.9,11.4*,0.7
O=C(O)c1cc(N/N=C/c2ccncc2)ccc1Cl,-3.2,-0.7,0.6,23.2,1.1,-0.1
S=C(NN=Cc1ccccn1)N(Cc1ccccn1)Cc1ccccn1,-4.0,1.0*,0.8,nt,4.6,2.7
Cc1nc2cc[nH]n2c(=O)c1CCc1ccccc1,nt,-1.1,0.1,nt,-1.7,-1.1
COC(=O)c1scc(C)c1NC(=O)Cc1ccccc1,0.3,-1.1,-0.6,19.8,1.5,-0.8

# Screening data from PubChem.
